Hit rate of the full screen: of about 340,000 compounds, about 2,100 (0.62%) were called active.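 Rule for the calls: active = first-screen hits whose inhibition reached a set limit at any dose in the follow-up dose series; inconclusive = inhibition above the set first-screen limit but never retested; inactive = the rest.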 Only a sample is shown. Results with a measured potency or affinity are listed apart.
Molecular target: Rac GTPase-activating protein 1 (Homo sapiens) (UniProt Q9H0H5)
Experiment: MgcRacGAP GTPase-activating activity inhibitors, confirmation, biochemical, ADP Hunter fluorescence, primary and confirmatory (AID 624330);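 note: fluorescence reports GDP produced by GAP-driven GTP hydrolysis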
Conditions: MgcRacGAP-stimulated Rac1 GTP hydrolysis, at 30 µM, stronger effect = higher value, GST-tagged Rac1 F28L mutant substrate

Sequence of Rac GTPase-activating protein 1 (Homo sapiens) (Q9H0H5 whole entry, looked up): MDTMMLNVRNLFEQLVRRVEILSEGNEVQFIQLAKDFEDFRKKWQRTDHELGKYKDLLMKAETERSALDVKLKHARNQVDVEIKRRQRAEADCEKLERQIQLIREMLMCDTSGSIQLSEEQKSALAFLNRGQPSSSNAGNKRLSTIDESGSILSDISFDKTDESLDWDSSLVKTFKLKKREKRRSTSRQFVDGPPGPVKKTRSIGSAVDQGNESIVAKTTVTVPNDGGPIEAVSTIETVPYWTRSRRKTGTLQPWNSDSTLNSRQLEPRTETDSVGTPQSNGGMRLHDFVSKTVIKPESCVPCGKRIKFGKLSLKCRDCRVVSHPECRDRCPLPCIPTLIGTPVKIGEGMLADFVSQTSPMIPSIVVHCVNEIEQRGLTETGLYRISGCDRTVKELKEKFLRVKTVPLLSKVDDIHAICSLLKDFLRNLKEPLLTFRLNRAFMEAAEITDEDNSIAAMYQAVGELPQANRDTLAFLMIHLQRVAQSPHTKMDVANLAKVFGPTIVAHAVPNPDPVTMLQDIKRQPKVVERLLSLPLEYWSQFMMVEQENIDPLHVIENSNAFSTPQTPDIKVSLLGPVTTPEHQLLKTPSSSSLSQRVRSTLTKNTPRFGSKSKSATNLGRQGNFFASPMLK

inhibition, inactive:
COc1ccc(C(=O)N/C(=C\c2cc(OC)c(OC)cc2[N+](=O)[O-])C(=O)NCC(=O)O)cc1 5.33%
CN(C)CCNC(=O)c1cccc2nc3cccc(F)c3nc12 14%
COc1ccc(-c2nc3c(C(=O)NCCN(C)C)cccc3c3ccccc23)cc1 28.1%
O=C(N/N=C/c1ccc(F)c(F)c1)c1cccc(S(=O)(=O)N2CCCCC2)c1 0.51%
CCN(CC)S(=O)(=O)c1cccc(C(=O)N/N=C/c2cccc(O)c2O)c1 15%
O=C(NN=Cc1ccc(F)cc1)c1cccc(S(=O)(=O)N2CCCC2)c1 6.35%
CCOc1cc(/C=N/NC(=O)c2cccc(S(=O)(=O)N3CCCC3)c2)ccc1OCC(=O)N(C)C 5.83%
CCN(CC)S(=O)(=O)c1cccc(C(=O)N/N=C/c2cc(OC)c(O)c(OC)c2)c1 13.8%
CCOc1ccccc1/C=N/NC(=O)c1cccc(S(=O)(=O)N2CCOCC2)c1 5.13%
O=C(/C=C/c1ccc(N2CCCCC2)c([N+](=O)[O-])c1)c1ccc(S(=O)(=O)N2CCCC2)cc1 6.38%
O=C(O)c1ccc(S(=O)(=O)N2CCCCCCC2)cc1 13.8%
COc1cc2c(cc1OC)C(c1ccccc1)N(C(=O)C(C)(C)C)CC2 (stereo unspecified) 5.24%
COc1cc(/C=N/NC(=O)c2cccc(S(=O)(=O)N3CCCCC3)c2)cc(Br)c1O 18.1%
COc1cc(/C=N/NC(=O)c2cccc(S(=O)(=O)N3CCCC3)c2)cc(OC)c1O 15.2%
O=C(COC(=O)C1CC1)NCCc1ccccc1 -3.28%
COCCCN1C(=O)C(CC(=O)NCc2ccco2)CC(C(=O)N(C)C)=C1C (stereo unspecified) 14.3%
CCOc1ccc(NC(N)=O)cc1 2.99%
CCOc1ccc(NS(=O)(=O)c2ccc(N)cc2)cc1 1.38%
CCc1ccc(N2CN(Cc3cccnc3)CNC2=S)cc1 4.47%
COc1ccc(C2C(C(=O)Nc3cccc(C)n3)c3ccccc3C(=O)N2C)cc1 (stereo unspecified) 5.99%
COc1ccc(Br)cc1CN1CCN(C(=O)c2cccc(F)c2)CC1 26.9%
O=C(c1cccnc1)N1CCN(Cc2cccc(F)c2)CC1 23.3%
O=C(c1cccnc1)N1CCN(Cc2ccc3ccccc3c2)CC1 22.8%
O=C(c1cccc(F)c1)N1CCN(Cc2ccco2)CC1 24.7%
O=C(CCn1nc(-c2ccc(Cl)cc2)ccc1=O)N1CCN(c2ccccc2)CC1 11.2%
Cc1sc(NC(=O)CCC(=O)O)c(C#N)c1C 4.82%
CCCCNc1c(-c2ccc(-c3ccc(OC)cc3)c(OC)c2)nc2ccccn12 0.86%
CCc1nc2ccccc2c(C(=O)O)c1C 1.89%
CCOc1ccc(CC2S/C(=N/N=C/c3ccco3)NC2=O)cc1 (stereo unspecified) -0.79%
CN(C(=O)c1ccc(NC(=O)Cc2ccc(NC(=O)C3CCN(C(=O)C4CCCC4)CC3)cc2)cc1)C1CC1 4.41%
CCC(C)NC(=O)CNC(=S)N(CCCN1CCOCC1)Cc1cccs1 (stereo unspecified) -3.85%
Cc1ccc2c(c1)N(C(=O)CCC(=O)N1CCC(C(N)=O)CC1)CCO2 -0.21%
Cc1cc(Cl)ccc1NC(=O)CN1C(=O)NC2(CCCC2)C1=O 7.39%
O=C(CN1C(=O)NC2(CCCCC2)C1=O)Nc1ccc(N2CCCCC2)cc1 -8.69%
CCC1(c2ccccc2)NC(=O)N(CC(=O)Nc2ccccc2N2CCCC2)C1=O (stereo unspecified) 2.64%
Cc1cc(N2CCCC2)ccc1NC(=O)CN1C(=O)NC(C)(c2ccccc2)C1=O (stereo unspecified) 22.9%
Cc1ccc(C)c(NS(=O)(=O)c2cc3c4c(c2)CC(=O)N4CCC3)c1 12.2%
COc1cc(C2N(C)C(=O)c3ccccc3N2C)ccc1O (stereo unspecified) 9.29%
O=C1c2ccccc2C(=O)C1c1ccc(Br)cc1 9.65%
COc1cc(C2OCC3C(c4cc(OC)c(OC)c(OC)c4)OCC23)cc(OC)c1OC (stereo unspecified) 3.17%
COc1cc([C@@H]2OC[C@@H]3[C@H]2CO[C@@H]3c2ccc3c(c2)OCO3)ccc1O 15.6%
COc1ccc(C2C(=O)c3ccccc3C2=O)cc1OC 8.73%
Cc1ccc(C2C(=O)c3ccccc3C2=O)cc1 5.72%
O=C(NNc1nc2c(F)cccc2s1)c1ccccc1 3.05%
CC(=O)NC(CC(=O)NCCc1ccccc1)c1ccccc1 (stereo unspecified) 5.84%
COc1cc(/C=C/C(=O)O)cc(S(=O)(=O)N(CC(C)C)CC(C)C)c1OC 3.78%
Cc1cc(OC(C)C(=O)NCCCN2CCOCC2)c2c(C)cc(=O)oc2c1 (stereo unspecified) 5.41%
CCN1C[C@@H]2[C@@H]3C(=O)N(C)C(=O)[C@@H]3[C@](Cc3ccccc3)(C(=O)OC)N2C1=NCc1ccccc1 8.57%
COc1cccc(NC(=O)COc2ncnc3sc(C)c(C)c23)c1 5.65%
CCOc1ccccc1/C=C(/NC(=O)c1ccccc1)C(=O)N(CC)CC 5.35%
CC[C@]12C(=O)N(C)C[C@H]([C@@H]3C(=O)N(C)C(=O)[C@@H]31)N2C(=O)c1ccc(F)cc1 7.98%
CNS(=O)(=O)c1cccc(C(=O)OCC(=O)C23CC4CC(CC(C4)C2)C3)c1 2.1%
O=C(COc1ccccc1[N+](=O)[O-])N/N=C/c1ccc(O)c([N+](=O)[O-])c1 5%
COCc1cc(C)nc(OCC(=O)N/N=C/c2ccc(C)cc2)c1C#N 6.19%
O=C(COc1ccccc1[N+](=O)[O-])N/N=C/c1ccncc1 3.99%
COc1ccc(/C=N/NC(=O)COc2cccc3cccnc23)cc1OC 12%
O=C(COc1cccc2cccnc12)N/N=C/c1ccccc1O 9.73%
COCc1cc(C)nc(OCC(=O)N/N=C/c2ccccc2)c1C#N 5.88%
CC(C(=O)NCC1CCCCC1)N(C)Cc1ccc(Cl)cc1 (stereo unspecified) 9.97%
NC(=O)c1ccc(NC(=O)CCc2nc3ccccc3s2)cc1 9.08%
Fc1ccccc1CN1CCN(c2ncccn2)CC1 18.2%
COc1ccccc1C(=O)N1CCN(CCc2ccccc2)CC1 5.14%
COc1cccc(OC)c1C(=O)N1CCN(Cc2ccncc2)CC1 17.3%
COc1ccc(CN2CCN(C(=O)c3cccnc3)CC2)cc1Br 26.4%
COc1ccccc1C(=O)N1CCN=C1SCc1cccnc1 9.35%
CCOc1ccccc1/C=C/c1nc2ccccc2[nH]c1=O -3.6%
CSCCC(=O)N(C)CC1CCN(CCc2cccc(C(F)(F)F)c2)CC1 -11.6%
COc1cc(OC)nc(NC(=O)NS(=O)(=O)c2ccc(OC(F)(F)F)cc2)n1 7.78%
COc1ccc2nc(SCC(=O)NC3CCCCC3C)[nH]c2c1 (stereo unspecified) 6.19%
COc1ccc(C(O)(C(C)C)C(CN2CCOCC2)c2ccc(Cl)cc2)cc1 (stereo unspecified) 3.23%
COc1ccc(-c2cnnc(N/N=C/c3ccc(O)c(OC)c3)n2)cc1 28.9%
COc1ccc(/C=N/Nc2cc(C)nc(NS(=O)(=O)c3ccc(C)cc3)n2)cc1 8.72%
COc1cc(/C=N/Nc2nc(C)cc(C)n2)ccc1OC(=O)c1ccco1 12.7%
Oc1ccc(/C=N/NC2=NCCCCC2)cc1 14.8%
COc1cc(/C=N/Nc2cc(C)nc(NS(=O)(=O)c3ccc(C)cc3)n2)ccc1O 23.4%
COc1cc(/C=N/Nc2nc(C)cc(C)n2)cc(OC)c1OC 18.6%
COc1ccc(-c2cnnc(N/N=C/c3ccc(O)cc3)n2)cc1 15.5%
Oc1ccccc1/C=N/NC1=NCCCCC1 -4.7%
CC(=O)NCc1nc2ccccc2n1Cc1ccccc1F 2.14%
Cc1cccc(C(=O)OCC(=O)NC2CCCCCCC2)c1 -0.77%
Cc1cc(C)c(C#N)c(SCc2nc3ccccc3[nH]2)n1 11.2%
CCN(C(=O)c1ccccc1)c1ccc([N+](=O)[O-])cc1 6.29%
C=CCn1c(N)cc(=O)nc1SCC(=O)Nc1ccc2ccccc2c1 6.15%
NC1=NC(c2ccccc2)CC(=O)N1 (stereo unspecified) 0.78%
COc1ccc(OC)c(CN2CCN(CC(=O)Nc3ccccc3C(=O)NC3CC3)CC2)c1 3.43%
Cc1ccc(-n2c(CNc3cccc(Cl)c3)n[nH]c2=S)cc1 -10.3%
CCN(CC)S(=O)(=O)c1cccc(C(=O)NCC2CCCO2)c1 (stereo unspecified) -3.29%
S=C(c1ccc(-c2ccccc2Cl)o1)N1CCOCC1 10.6%
CCNc1nc(NCC)nc(N/N=C/c2ccccc2)n1 5.89%
COc1cc(/C=N/Nc2nnc3c(n2)[nH]c2ccccc23)ccc1O 9.92%
COc1ccc(/C=N/NC2=NCCCCC2)cc1 -0.36%
COc1ccccc1/C=N/NC1=NCCCCC1 4.83%
COc1cc(/C=N\Nc2nc(-c3ccc(C)cc3)c(NC(C)=O)s2)ccc1O 17.7%
Cc1ccc(/C=N/Nc2nc(C)cc(C)n2)cc1 6.97%
Cc1cc(C)nc(N/N=C/c2ccc(Cl)cc2)n1 7.83%
CCNc1nc(NCC)nc(N/N=C/c2ccc(Br)cc2)n1 4.59%
